Inconclusive results are not listed. Calls of active or inactive are those of the source. Rule for the calls, unless noted: active = hit-call score of the fitted dose curve at least 0.9, where 1 is the maximum; inactive = score below 0.9.
Assays:
[1] = ATG_CRE_CIS: Attagene CIS-FACTORIAL HepG2 Assay for human cAMP Responsive Element (CRE) binding protein 3 (AID 2282926); details: HepG2 CRE cis-reporter, Attagene multiplexed mRNA; actives raise or lower the signal
Outline: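 Cells carrying cis-regulated reporter constructs respond through their own endogenous factors. After 24 h treatment, RNA is reverse-transcribed, amplified, labelled and sized by capillary electrophoresis; up- and down-regulation are both scored against vehicle.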

[2] = target: CCAAT/enhancer-binding protein beta (Homo sapiens) (UniProt P17676); assay: ATG_C_EBP_CIS: Attagene CIS-FACTORIAL HepG2 Assay for human CCAAT/Enhancer Binding Protein (C/EBP) beta (AID 2282927); details: HepG2 Attagene cis-factorial transcription factor reporter; actives raise or lower the signal
CCAAT/enhancer-binding protein beta (Homo sapiens), sequence (P17676 whole entry, looked up): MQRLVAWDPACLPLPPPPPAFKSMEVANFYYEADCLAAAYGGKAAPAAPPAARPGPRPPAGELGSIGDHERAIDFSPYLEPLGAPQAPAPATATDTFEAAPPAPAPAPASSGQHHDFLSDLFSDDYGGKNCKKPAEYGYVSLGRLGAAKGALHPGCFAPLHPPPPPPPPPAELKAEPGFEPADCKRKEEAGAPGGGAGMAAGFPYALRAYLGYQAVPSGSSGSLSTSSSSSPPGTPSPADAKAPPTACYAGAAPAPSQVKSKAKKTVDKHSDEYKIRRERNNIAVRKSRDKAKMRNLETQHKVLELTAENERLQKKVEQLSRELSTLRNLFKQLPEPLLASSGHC
Outline: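 HepG2, transient MRTU transfection, 24 h treatment. RT-PCR plus CE fluorescence; DMSO negative control, bidirectional fit.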

[3] = ATG_CMV_CIS: Attagene CIS-FACTORIAL HepG2 Assay for human CMV (Internal Marker) (AID 2282928); details: HepG2 CMV promoter reporter, transcription factor profiling; actives raise or lower the signal;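 note: endpoint acts as a background internal control marker rather than a target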
Outline: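 24 h chemical treatment, HepG2 with transient multi-reporter transfection; RNA → oligo(dT) RT → PCR → 6-FAM extension → HpaI digest → CE fluorescence. Bidirectional fit, DMSO negative control.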

[4] = ATG_DR4_LXR_CIS: Attagene CIS-FACTORIAL HepG2 Assay for human Liver X Receptor (LXR), DR4 submotif (AID 2282929); details: HepG2 Attagene DR4 cis-reporter, mRNA transcription; actives raise or lower the signal
Outline: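 DR4 cis-reporter in HepG2, 24 h exposure. Detection: RT-PCR, 6-FAM labelling, CE fragment analysis. Endpoint fitted bidirectionally, DMSO = baseline.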

[5] = target: Aryl hydrocarbon receptor (Homo sapiens) (UniProt P35869); assay: ATG_Ahr_CIS: Attagene CIS-FACTORIAL HepG2 Assay for human Aryl Hydrocarbon Receptor (Ahr) (AID 2282930); details: HepG2 AhR cis-factorial reporter transcription; actives raise or lower the signal
Aryl hydrocarbon receptor (Homo sapiens), sequence (P35869 whole entry, looked up): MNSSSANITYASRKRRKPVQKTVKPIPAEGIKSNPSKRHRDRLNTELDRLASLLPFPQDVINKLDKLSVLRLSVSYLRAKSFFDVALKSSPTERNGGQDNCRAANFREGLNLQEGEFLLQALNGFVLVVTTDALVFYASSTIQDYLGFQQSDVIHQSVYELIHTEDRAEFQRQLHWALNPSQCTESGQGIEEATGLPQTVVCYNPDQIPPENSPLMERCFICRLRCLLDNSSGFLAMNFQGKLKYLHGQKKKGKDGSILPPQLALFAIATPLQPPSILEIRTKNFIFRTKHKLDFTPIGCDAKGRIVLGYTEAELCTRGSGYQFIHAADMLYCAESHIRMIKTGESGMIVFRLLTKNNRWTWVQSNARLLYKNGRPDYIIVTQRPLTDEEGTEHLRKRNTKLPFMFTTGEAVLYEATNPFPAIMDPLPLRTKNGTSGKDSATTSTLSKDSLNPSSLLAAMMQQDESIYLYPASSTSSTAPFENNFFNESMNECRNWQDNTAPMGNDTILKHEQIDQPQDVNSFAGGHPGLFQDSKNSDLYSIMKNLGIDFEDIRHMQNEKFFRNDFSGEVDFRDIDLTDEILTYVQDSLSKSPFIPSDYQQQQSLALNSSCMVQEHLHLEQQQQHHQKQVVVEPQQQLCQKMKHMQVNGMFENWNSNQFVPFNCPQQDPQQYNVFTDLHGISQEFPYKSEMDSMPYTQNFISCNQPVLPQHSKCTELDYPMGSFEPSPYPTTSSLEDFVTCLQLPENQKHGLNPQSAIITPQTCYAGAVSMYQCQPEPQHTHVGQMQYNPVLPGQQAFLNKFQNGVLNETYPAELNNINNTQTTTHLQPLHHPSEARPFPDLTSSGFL
Outline: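 Endogenous factor activity is tracked through cis-promoter reporter units transfected into HepG2 cells. Transcript levels at 24 h are read by fluorescent RT-PCR and capillary electrophoresis, with activity in either direction scored relative to DMSO.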

[6] = ATG_AP_1_CIS: Attagene CIS-FACTORIAL HepG2 Assay for human Activator Protein 1 (AP-1) (AID 2282931); details: HepG2 Attagene cis-factorial AP-1 reporter mRNA; actives raise or lower the signal
Outline: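 Cis-regulated reporter units transiently expressed in HepG2 report endogenous transcription-factor activity. Signal: reporter mRNA at 24 h, via RT-PCR and fluorescent capillary electrophoresis. Endpoint derived by bidirectional fitting, DMSO as negative control.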

[7] = ATG_AP_2_CIS: Attagene CIS-FACTORIAL HepG2 Assay for human Activator Protein 2 (AP-2) (AID 2282932); details: HepG2 AP-2 cis-reporter, Attagene transcription factor profiling; actives raise or lower the signal
Outline: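 Read-out: fluorescent reporter mRNA via RT-PCR and capillary electrophoresis, 24 h post-dose in transiently transfected HepG2. Endogenous factors drive cis-promoter reporters; gain or loss of signal fitted bidirectionally against DMSO.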

[8] = ATG_BRE_CIS: Attagene CIS-FACTORIAL HepG2 Assay for human Bone Morphogenetic Protein (BMP) Response Element (BRE) (AID 2282933); details: HepG2 BMP response element reporter, Attagene transcription factor profiling; actives raise or lower the signal
Outline: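 HepG2 cells transiently transfected with multiplexed cis-element reporter units were dosed with chemical for 24 h. Reporter mRNA was measured by RT-PCR with fluorescent labelling, HpaI digestion and capillary electrophoresis; bidirectional fitting relative to DMSO.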

[9] = target: Retinoic acid receptor alpha (Homo sapiens) (UniProt P10276); assay: ATG_DR5_RAR_CIS: Attagene CIS-FACTORIAL HepG2 Assay for human Retinoic Acid Receptor Alpha (RARE), DR5 submotif (AID 2282934); details: HepG2 Attagene cis-factorial RARE DR5 reporter, mRNA; actives raise or lower the signal
Retinoic acid receptor alpha (Homo sapiens), sequence (P10276 whole entry, looked up): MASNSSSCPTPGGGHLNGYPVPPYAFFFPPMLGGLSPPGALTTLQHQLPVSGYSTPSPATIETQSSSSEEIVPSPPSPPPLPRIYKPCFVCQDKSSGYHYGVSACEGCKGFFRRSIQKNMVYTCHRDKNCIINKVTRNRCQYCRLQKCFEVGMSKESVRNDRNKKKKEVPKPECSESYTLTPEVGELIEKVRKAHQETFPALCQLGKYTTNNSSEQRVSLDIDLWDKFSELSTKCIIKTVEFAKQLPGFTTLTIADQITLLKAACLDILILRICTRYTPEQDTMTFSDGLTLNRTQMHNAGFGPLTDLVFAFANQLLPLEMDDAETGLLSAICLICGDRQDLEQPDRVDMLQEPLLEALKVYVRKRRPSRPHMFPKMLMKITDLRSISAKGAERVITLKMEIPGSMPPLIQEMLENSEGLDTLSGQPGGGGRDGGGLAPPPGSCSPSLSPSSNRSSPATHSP
Outline: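 After 24 h of chemical exposure, transiently transfected HepG2 cells were lysed for total RNA; the DR5-regulated reporter transcript was quantified via RT-PCR and capillary electrophoresis, with activity fitted bidirectionally against DMSO.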

[10] = target: Transcription factor E2F1 (Homo sapiens) (UniProt Q01094); assay: ATG_E2F_CIS: Attagene CIS-FACTORIAL HepG2 Assay for human E2F Transcription Factor 1 (AID 2282935); details: HepG2 Attagene cis-reporter, E2F reporter RNA transcripts; actives raise or lower the signal
Transcription factor E2F1 (Homo sapiens), sequence (Q01094 whole entry, looked up): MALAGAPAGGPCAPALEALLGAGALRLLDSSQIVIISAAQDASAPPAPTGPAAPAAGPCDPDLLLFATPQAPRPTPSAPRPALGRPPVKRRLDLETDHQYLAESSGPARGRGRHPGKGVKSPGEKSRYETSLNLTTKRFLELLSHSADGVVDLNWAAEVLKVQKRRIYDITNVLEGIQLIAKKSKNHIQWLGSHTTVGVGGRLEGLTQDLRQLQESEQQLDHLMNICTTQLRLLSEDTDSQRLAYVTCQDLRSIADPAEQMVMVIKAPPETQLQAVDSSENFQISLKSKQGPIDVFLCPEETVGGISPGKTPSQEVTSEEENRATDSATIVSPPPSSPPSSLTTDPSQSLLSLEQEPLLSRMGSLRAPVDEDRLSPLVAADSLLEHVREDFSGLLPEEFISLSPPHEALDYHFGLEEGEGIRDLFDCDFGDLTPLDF
Outline: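 Transient MRTU transfection of HepG2; 24 h compound exposure; RNA → oligo(dT) RT → PCR → FAM label → HpaI cut → CE fluorescence. Gain/loss of signal fit against DMSO.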

[11] = ATG_E_Box_CIS: Attagene CIS-FACTORIAL HepG2 Assay for human Enhancer Box (E-box) (AID 2282936); details: HepG2 E-box cis-reporter transcription, actives raise or lower the signal
Outline: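 Transiently transfected HepG2, endogenous TF-driven reporters, 24 h dosing. Readout: RT-PCR plus capillary electrophoresis of fluorescent reporter fragments. Gain or loss of signal fitted bidirectionally against DMSO baseline.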

[12] = ATG_M_61_CIS: Attagene CIS-FACTORIAL HepG2 Assay for M61 Transcription Factor (Internal Marker) (AID 2282937); details: HepG2 Attagene CIS-FACTORIAL M61 internal marker reporter; actives raise or lower the signal
Outline: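 Background-control endpoint: HepG2 cells with cis-regulated reporter constructs, 24 h exposure, reporter mRNA detected via fluorescent primer extension and capillary electrophoresis; values from bidirectional fitting with DMSO baseline.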

[13] = ATG_EGR_CIS: Attagene CIS-FACTORIAL HepG2 Assay for human Early Growth Response 1 (EGR1) (AID 2282938); details: HepG2 Attagene CIS-FACTORIAL EGR reporter mRNA; actives raise or lower the signal
Outline: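 Endpoint derived by bidirectional fitting versus DMSO vehicle. Method: cis-promoter reporter units transfected into HepG2, 24 h dosing, RNA isolation, RT-PCR with 6-FAM primer extension and HpaI digestion, then capillary electrophoresis fluorescence detection.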

[14] = ATG_M_19_CIS: Attagene CIS-FACTORIAL HepG2 Assay for M19 Transcription Factor (Internal Marker) (AID 2282939); details: HepG2 Attagene CIS-FACTORIAL M19 internal marker reporter; actives raise or lower the signal
Outline: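 HepG2 cells transiently transfected with cis-regulated multiple reporter transcription units were dosed for 24 h; reporter mRNA was quantified by RT-PCR, 6-FAM primer-extension labelling, HpaI digestion and capillary electrophoresis, with bidirectional fitting against DMSO baseline.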

[15] = ATG_ERE_CIS: Attagene CIS-FACTORIAL HepG2 Assay for Estrogen Response Element (ERE) (AID 2282940); details: HepG2 ERE cis-reporter, Attagene RNA transcript; actives raise or lower the signal
Outline: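 HepG2 cells transiently transfected with cis-promoter-driven multiplexed reporter transcription units report endogenous TF activity. After 24 h compound exposure, reporter mRNA is quantified by RT-PCR with capillary electrophoresis fluorescence; bidirectional fitting versus DMSO baseline.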

[16] = ATG_Ets_CIS: Attagene CIS-FACTORIAL HepG2 Assay for human Erythroblast Transformation Specific (ETS) (AID 2282941); details: HepG2 ETS cis-reporter transcription, actives raise or lower the signal
Outline: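 Cis-regulated reporter mRNA induction in HepG2 (transient transfection), 24 h exposure, RT-PCR plus capillary electrophoresis detection; DMSO serves as negative control and baseline.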

[17] = target: Hepatocyte nuclear factor 3-beta (Homo sapiens) (UniProt Q9Y261); assay: ATG_FoxA2_CIS: Attagene CIS-FACTORIAL HepG2 Assay for human Forkhead box A2 (FOXA2) (AID 2282942); details: HepG2 cis-reporter transcription factor activity, 24 h; actives raise or lower the signal
Hepatocyte nuclear factor 3-beta (Homo sapiens), sequence (Q9Y261 whole entry, looked up): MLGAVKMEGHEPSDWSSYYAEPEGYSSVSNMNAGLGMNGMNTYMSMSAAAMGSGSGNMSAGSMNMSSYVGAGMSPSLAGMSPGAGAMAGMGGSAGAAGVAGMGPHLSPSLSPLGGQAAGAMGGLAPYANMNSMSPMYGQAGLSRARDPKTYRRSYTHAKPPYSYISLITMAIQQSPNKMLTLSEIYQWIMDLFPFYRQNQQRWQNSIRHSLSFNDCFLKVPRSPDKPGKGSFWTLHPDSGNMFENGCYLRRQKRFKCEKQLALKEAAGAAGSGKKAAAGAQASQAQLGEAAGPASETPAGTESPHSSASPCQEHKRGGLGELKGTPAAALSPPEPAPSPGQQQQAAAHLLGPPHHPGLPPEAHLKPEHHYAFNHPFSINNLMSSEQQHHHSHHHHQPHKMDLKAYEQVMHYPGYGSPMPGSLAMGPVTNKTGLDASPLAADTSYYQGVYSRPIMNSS
Outline: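 Measured: reporter mRNA induction or loss in HepG2 transiently carrying multiple cis-regulated reporter units, 24 h after dosing. Quantified by RT-PCR plus capillary electrophoresis, normalised to DMSO.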

[18] = ATG_FoxO_CIS: Attagene CIS-FACTORIAL HepG2 Assay for human Forkhead box O (FoxO) (AID 2282943); details: HepG2 Attagene cis-reporter, FoxO element, mRNA; actives raise or lower the signal
Outline: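 Transfected HepG2 reporter cells exposed to test chemical for 24 h; reporter RNA measured by reverse transcription, PCR and fluorescent capillary electrophoresis; curves fitted for increases and decreases against DMSO.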

[19] = ATG_GATA_CIS: Attagene CIS-FACTORIAL HepG2 Assay for human GATA Binding Protein (AID 2282944); details: HepG2 GATA cis-element reporter, Attagene multiplex mRNA; actives raise or lower the signal
Outline: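 HepG2 cells transiently transfected with multiplexed cis-element reporter units reflecting endogenous transcription factor activity; reporter mRNA measured after 24 h dosing by RT-PCR, 6-FAM labeling, HpaI digestion and capillary electrophoresis. Bidirectional fitting versus DMSO baseline.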

[20] = ACEA_ER_80hr: ACEA Biosciences xCELLigence Real-Time Cell Analysis on Estrogen Receptor Agonism for Proliferation (AID 2282667; active = hit-call score of the fitted dose curve at least 0.9, where 1 is the maximum); details: T47D proliferation, impedance (xCELLigence), 80 h
Outline: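 Cell-growth kinetics were measured by impedance in T47D cells treated continuously with compound (top 100 uM final, 1:4 steps, 8 points). Activity at 80 h was scored as signal gain over the DMSO baseline.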

Measured: AC50

CN(C(=O)C(F)(F)C(F)(F)C(F)(F)F)[Si](C)(C)C
not listed: [20]
inactive: all other assays above

CC(C)=CCCC(C)O (stereo not given)
not listed: [2] | [6] | [9]
inactive: all other assays above

O=S(=O)(O)c1ccc(Cl)cc1
not listed: [2]
inactive: all other assays above

COCCOCCC[Si](C)(O[Si](C)(C)C)O[Si](C)(C)C
active: [20] 0.437 µM | [4] 54.1 µM | [7] 60.1 µM | [8] 9.13 µM
not listed: [6] | [9] | [17]
inactive: all other assays above

O=C1c2c(O)ccc(Nc3ccc(CCO)cc3)c2C(=O)c2c([N+](=O)[O-])ccc(O)c21
active: [3] 12 µM | [5] 0.896 µM | [6] 17.7 µM
not listed: [2] | [17]
inactive: all other assays above

CNS(=O)(=O)C(F)(F)C(F)(F)C(F)(F)C(F)(F)C(F)(F)C(F)(F)C(F)(F)C(F)(F)F
active: [6] 13.7 µM
not listed: [2]
inactive: all other assays above

O=C(c1ccccc1)c1ccc(Cl)cc1
active: [15] 44.4 µM
not listed: [2] | [6]
inactive: all other assays above

N#CCCOCCC#N
not listed: [6] | [8]
inactive: all other assays above
